High-throughput results deposited in PubChem by National Center for Advancing Translational Sciences (NCATS).
HttQ103 aggreg: qHTS Multiplex Assay to Identify Dual Action Probes in a Cell Model of Huntington: Aggregate Formation (GFP) | 220,000 tested, 1.1% active | Potency, µM (highest dose often 46.1 µM), inactives show at the highest dose activity change, negative = inhibition, most hits filed as inhibitors | PC12 HttQ103-GFP aggregates, Acumen cytometry, 40 h; also: % is scaled to controls: 0 for no effect and ±100 for the full control effect; nearly all actives have a fitted effect of over 60% in size
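Read-out: GFP aggregate count by laser scanning cytometer (488 nm excitation, 500-530 nm emission, 1–25 µm objects >6 SD above background). Cells: PC12, inducible HTTex1-Q103-GFP, 100 nM tebufenozide; compounds titrated.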
ALDH1A1 inh: qHTS Assay for Inhibitors of Aldehyde Dehydrogenase 1 (ALDH1A1); Aldehyde dehydrogenase 1A1 (Homo sapiens), P00352; Purified ALDH1A1, NADH fluorescence, propionaldehyde substrate; Potency, µM (top dose mostly 75.3 µM), for inactives: at the top dose activity, negative = inhibition, usual class: inhibitors; 220,000 tested, 7.3% active; AID 1030, 2008; active = well fitted inhibition curve with a large enough effect, not every such curve was filed as active; inconclusive = small, poorly fitted or top-dose-only effect, or another doubt; inactive = no such curve, though single readings can be large or run the other way;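 also: plate controls were no enzyme wells and a reference inhibitor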
Target sequence (P00352 whole entry, looked up): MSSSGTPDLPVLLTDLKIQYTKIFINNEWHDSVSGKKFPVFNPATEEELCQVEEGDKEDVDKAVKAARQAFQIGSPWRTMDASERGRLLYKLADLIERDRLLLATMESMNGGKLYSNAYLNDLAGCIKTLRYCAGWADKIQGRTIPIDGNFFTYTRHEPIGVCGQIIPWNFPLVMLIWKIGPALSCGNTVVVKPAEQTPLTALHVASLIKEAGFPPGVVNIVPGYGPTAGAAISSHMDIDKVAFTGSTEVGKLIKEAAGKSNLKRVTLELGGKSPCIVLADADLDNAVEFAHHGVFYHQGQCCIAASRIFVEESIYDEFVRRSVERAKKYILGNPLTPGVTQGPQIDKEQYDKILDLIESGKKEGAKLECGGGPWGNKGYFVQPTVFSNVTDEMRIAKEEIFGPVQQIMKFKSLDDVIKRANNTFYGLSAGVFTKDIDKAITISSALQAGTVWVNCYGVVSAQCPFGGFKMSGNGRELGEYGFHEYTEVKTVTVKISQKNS
Lamin A splicing: qHTS Assay for Modulators of Lamin A Splicing; 200,000 tested, 0.01% active; Potency, µM (top dose mostly 46.1 µM), inactives show top-dose ratio change, negative = inhibition, most hits filed as inhibitors; AID 1487, 2009; HeLa LMNA splicing GFP/RFP minigene ratio, 48 h; active = well fitted inhibition curve with a large enough effect in the signal ratio, with a control signal flat, not every such curve was filed as active; inconclusive = small, poorly fitted or top-dose-only effect, or effect the other way, or a change in a side signal; the % refers to the signal ratio; also: % is scaled to controls: 0 for no effect and ±100 for the full control effect
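S3 HeLa stable clones carrying a lamin A-EGFP splicing minigene plus DsRed2 were seeded at 600 cells/well in Opti-MEM with 2% FBS, pin-dosed and incubated 48 h at 37°C. Acumen cytometry (488 nm) gave the GFP/RFP total-intensity ratio.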
HTT cytoprotect: qHTS Multiplex Assay to Identify Dual Action Probes in a Cell Model of Huntington: Cytoprotection (ATP); Potency, µM (series often up to 56.4 µM), for the others: cytoprotection (ATP increase), most hits filed as activators; 230,000 tested, 0.14% active; PC12 HTT-Q103 induced, cytoprotection, ATP luminescence, 40 h; also: % of control where 0% means no effect; nearly all actives have a fitted effect of over 45% in size
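Stable PC12 Q103-GFP cells in serum-supplemented, phenol red-free DMEM; induction by tebufenozide at 100 nM final; compound dose series; cell viability quantified luminescently from ATP.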
Luc counter: Counterscreen for Luciferase (Kinase-Glo TM) Inhibition | Luciferin 4-monooxygenase (Photuris pensylvanica), Q27757 | Kinase-Glo luciferase, ATP luminescence, 8 min | Potency, µM (highest dose often 38.3 µM), for inactives: top-dose activity change, negative = inhibition, most hits filed as inhibitors | 200,000 tested, 0.28% active | AID 1379, 2008; also: % is scaled to controls: 0 for no effect and ±100 for the full control effect; nearly all actives have a fitted effect of over 60% in size
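Compound is pinned into ATP-containing buffer (10 uM ATP, imidazole pH 7.2, 7 mM MgCl2). Kinase-Glo luciferase reagent is then added. Light output is recorded following an 8-min room-temperature incubation.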
HPGD inh: qHTS Assay for Inhibitors of HPGD (15-Hydroxyprostaglandin Dehydrogenase); purified HPGD, NADH fluorescence kinetic, PGE2 substrate; 150,000 tested, 4.3% active; 15-hydroxyprostaglandin dehydrogenase [NAD(+)] (Homo sapiens), P15428; Potency, µM, for the others: top-dose activity change, negative = inhibition, usual class: inhibitors; active = well fitted inhibition curve with a large enough effect, not every such curve was filed as active; inconclusive = small, poorly fitted or top-dose-only effect, or another doubt; inactive = no such curve, though single readings can be large or run the other way; also: % is scaled to controls: 0 for no effect and ±100 for the full control effect
Target sequence (P15428 whole entry, looked up): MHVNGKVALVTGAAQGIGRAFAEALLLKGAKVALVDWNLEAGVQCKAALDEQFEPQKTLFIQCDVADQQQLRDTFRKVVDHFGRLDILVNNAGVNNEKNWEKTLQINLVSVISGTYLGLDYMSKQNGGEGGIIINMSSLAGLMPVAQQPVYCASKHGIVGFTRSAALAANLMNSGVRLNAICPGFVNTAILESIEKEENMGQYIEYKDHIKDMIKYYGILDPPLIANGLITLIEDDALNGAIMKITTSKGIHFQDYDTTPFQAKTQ
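20 nM HPGD preincubated 15 min at room temperature with compound in 50 mM Tris-HCl pH 8, 0.01% Tween 20. Started with 1 mM NAD+ and 30 uM prostaglandin E2; NADH fluorescence (360/450 nm) read 5 times over 30-s intervals, last minus first.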
Numbers without * were called inactive; u = inconclusive; x = no result given; [ ] = remark or other dose. This is a sample that favours compounds with a hit; in the whole collection about 9% have one here. Unless noted, calls follow the shape of the dose curve; as a rule, active = well fitted curve in the direction sought with a large enough effect; inconclusive = small, poorly fitted or top-dose-only effect, or another doubt; inactive = no such curve, though single readings can be large; an effect the other way counts as inactive or inconclusive. Potency is read from the fitted curve at half-maximal effect.

SMILES	HttQ103 aggreg	ALDH1A1 inh	Lamin A splicing	HTT cytoprotect	Luc counter	HPGD inh
COCCCNC(=O)c1nc2c(nnn2Cc2cc(C)ccc2C)c(=O)[nH]1	9%	-12%	-13%	15%[10 µM]	2%	0.45µM*
C#CC[N+]1(CC#Cc2ccc(C)cc2)CCCCC1	-27%	-1%	u	14%[10 µM]	1%	-4%
Cc1cc([N+](=O)[O-])ccc1NC(=S)NC(=O)C(c1ccccc1)c1ccccc1	u	u	u	-46%	-2%	-7%
CC1=C(C)CC(C(=O)N2CCN(Cc3ccccc3)CC2)C(C(=O)O)C1 (configuration not stated)	-7%	14µM*	-6%	5%	7%	-6%
C=CC(=O)CC	x	2µM*	x	5%	x	-2%
COC(=O)CSc1nc2c(c(-c3ccco3)c1C#N)CCCC2	u	13µM*	-1%	-12%[0.074 µM]	8%	13µM*
COc1cc2c(C#N)c(N3CCCCC3)nc(N)c2c(N)n1	11µM*	u	0%	-32%	10%	u
CN(C)/C=C/C(=O)c1cccc(Cl)c1	u	u	-15%	-9%[10 µM]	-2%	25µM*
O=C(COc1ccccc1Cl)Nc1cc(Cl)ccc1Oc1ccccc1	-2%	2%	5%	4%	1%	-7%
C=CS(=O)(=O)c1sc(Cl)c(N2CCOCC2)c1[N+](=O)[O-]	0%[9.22 µM]	0.22µM*	u	-24%[10 µM]	-1%	x
CCS(=O)(=O)N1CCN(C2Cc3ccccc3C2)CC1	18%	u	-9%	21%	1%	-7%
O=C(O)c1cc(O)c2c(c1)C(=O)c1cccc(O)c1C2=O	-16%	u	u	1%[1.9 µM]	-2%	u
O=C(CSc1nc2ccccc2n1CC(=O)N1CCCCC1)N1CCCCC1	-17%[9.22 µM]	x	x	-3%[10 µM]	x	x
O=C(NC(=S)NNC(=O)[C@H]1C[C@@H]1c1ccccc1)c1cccc(F)c1	7%[9.22 µM]	22µM*	x	19%[10 µM]	x	x
CCn1c(C(=O)NCCCc2ccccc2)cc2sccc21	13%	-8%	u	x	6%	-17%
CCOC(=O)c1nnn(-c2nonc2N)c1CNC(C)C	-9%	-2%	3%	-5%	0%	-13%
O=C(CC1S/C(=N\S(=O)(=O)c2ccccc2)N(c2ccccc2)C1=O)Nc1ccc(F)cc1 (configuration not stated)	6%	25µM*	-16%	3%[10 µM]	-4%	-9%
CC(C)=CCc1c2c(c3occ(-c4ccc(O)cc4)c(=O)c3c1O)C=CC(C)(C)O2	u	25µM*	u	-287%	-2%	-4%
CN(C)S(=O)(=O)c1ccc(C(=O)NC2CCCc3ccccc32)cc1 (configuration not stated)	-4%	20µM*	x	u	1%	x
COC1=Cc2c(ccc3ccc(=O)oc23)OC1(C)C	-21%	u	-6%	-11%	2%	-30%
CCSc1ncnc2c1sc1nc3c(cc12)COC(C)(C)C3	-8%	0.79µM*	-6%	-17%[10 µM]	2%	-15%
CCOC(=O)CSc1nc2cc(C(=O)N3CCC(C(N)=O)CC3)ccc2c(=O)n1-c1ccccc1	2.8µM*	2%	5%	-17%	-1%	-27%
O=C(N/N=C/c1ccc(OC(F)F)cc1)c1cccc(S(=O)(=O)N2CCOCC2)c1	-13%[9.22 µM]	10%	u	-15%[10 µM]	1%	x
C=CCS/C(N)=N\N=C\c1cc(Br)cc([N+](=O)[O-])c1O	-7%[9.22 µM]	7.1µM*	x	-4%[10 µM]	x	x
Fc1ccccc1CN1CCCN(C(=S)Nc2cccc(Cl)c2)C1	-10%	u	x	-25%	4%	x
SMILES	HttQ103 aggreg	ALDH1A1 inh	Lamin A splicing	HTT cytoprotect	Luc counter	HPGD inh
CCOc1cc(S(=O)(=O)Nc2ccc(Cl)cn2)ccc1Cl	-18%	-12%	-4%	11%[10 µM]	2%	0%
Cc1cc(NC(=O)CSc2ccc(F)cc2)no1	0%	-3%	x	-4%	-1%	x
Cc1cc(C)c2ccc(=S)[nH]c2n1	12%	3.5µM*	-6%[9.22 µM]	-14%	0%	x
Cc1nc2nc(-c3cccnc3)[nH]n2c(=O)c1C	-3%[9.22 µM]	18µM*	-1%	-14%	-9%	-3%
CCCC(=O)NCc1ccc2c(c1)cc(C)n2C	-1%	-5%	6%	-10%	0%	7.9µM*
CCOc1cccc(OCCCCN2CCOCC2)c1	u	u	13%	6%	-5%	2%
O=C(Cn1ncc(Cl)c(Cl)c1=O)N1CCN(Cc2ccccc2)CC1	u	28µM*	u	34%[10 µM]	-1%	x
COc1ccc(-n2c(-c3ccc(Cl)cc3)c[n+]3c2CCc2ccccc2-3)cc1	13µM*	9%	u	-68%	-4%	x
O=C1c2cccc3c([N+](=O)[O-])ccc(c23)C(=O)N1c1ccccn1	24%	5%	-27%	10%	-6%	28µM*
COc1ccc(/C=C/C(=O)Nc2cccc(C(C)=O)c2)cc1	17%	-1%	u	-2%[10 µM]	-3%	-18%
Cc1ccccc1NC(=O)c1cccc(S(=O)(=O)Oc2ccc([N+](=O)[O-])cc2)c1	-1%	-12%	21%	2%	3%	u
CCOC(=O)C1=C(c2ccccc2)NC(=S)NC1c1cccc([N+](=O)[O-])c1 (configuration not stated)	-10%	0.89µM*	-11%	11%[10 µM]	x	x
COC(=O)c1cc2c(ccn2-c2ccc(F)cc2)n1CC(C)C	-2%	u	0%	-3%	-1%	u
CCOC(=O)CC1C(=O)NCCN1Cc1cccc(OC)c1 (configuration not stated)	29%	16%	0%	-19%	0%	-9%
CN(Cc1ccccc1)C(=S)NC(=O)c1ccc(-c2ccccc2)cc1	15%	u	-4%	17%[10 µM]	-1%	14µM*
Cc1cc(Cl)ccc1NNC(=O)c1c(C)noc1C	1%[9.22 µM]	u	u	-8%[10 µM]	x	x
